Laboratory results reported in the supplement of paper PMC8877412.
Counter-ions that a name gives are not always drawn. ± gives the uncertainty stated by the source.

Tested on: NCC-PMP1-C1
Experiment: cell viability relative to DMSO control; higher = less growth inhibition
Settings: 10 µM; 72 h
Procedure: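 NCC-PMP1-C1 pseudomyxoma peritonei cells were seeded in 384-well plates coated with Matrigel and MEF (1e4 cells). Viability was read after 72 h by CCK-8 and expressed as % of the DMSO control, mean ± SD of duplicates.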

Row | SMILES | cell viability [%]
1 | Cc1ccc(F)c(NC(=O)Nc2ccc(-c3cccc4[nH]nc(N)c34)cc2)c1 [Linifanib (ABT-869)] | 45.2 ± 6.3
2 | CCN1CCN(Cc2ccc(Nc3ncc(F)c(-c4cc(F)c5nc(C)n(C(C)C)c5c4)n3)nc2)CC1 [Abemaciclib] | 65.2 ± 4.2
3 | CN(C)/N=N/c1[nH]cnc1C(N)=O [Dacarbazine] | 111.7 ± 1.1
4 | O=c1[nH]cc(F)c(=O)[nH]1 [Fluorouracil (5-Fluoracil, 5-FU)] | 86.7 ± 7.5
5 | CN(C)c1nc(N(C)C)nc(N(C)C)n1 [Altretamine] | 113 ± 7.4
6 | CC(C)C[C@H](NC(=O)[C@H](Cc1ccccc1)NC(=O)c1cnccn1)B(O)O [Bortezomib (PS-341)] | -0.129 ± 0.47
7 | COc1ccc2[nH]c([S@@+]([O-])Cc3ncc(C)c(OC)c3C)nc2c1 [Esomeprazole Sodium] | 108 ± 1.5
8 | CC#CCn1c(N2CCC[C@@H](N)C2)nc2c1c(=O)n(Cc1nc(C)c3ccccc3n1)c(=O)n2C [Linagliptin] | 94.5 ± 11
9 | CS(=O)(=O)CCNCc1ccc(-c2ccc3ncnc(Nc4ccc(OCc5cccc(F)c5)c(Cl)c4)c3c2)o1 [Lapatinib] | 50.4 ± 2.3
10 | COc1c2occc2cc2ccc(=O)oc12 [Methoxsalen] | 92.6 ± 16
11 | N#CC1(c2ccc(NC(=O)c3cccnc3NCc3ccncc3)cc2)CCCC1 [Apatinib] | 77.6 ± 9.1
12 | O=NN(CCCl)C(=O)NC1CCCCC1 [Lomustine] | 105 ± 11
13 | N=C(N)NC(=N)N1CCOCC1 [Moroxydine HCl] | 104 ± 11
14 | CS(=O)(=O)c1ccc(C(=O)Nc2ccc(Cl)c(-c3ccccn3)c2)c(Cl)c1 [Vismodegib (GDC-0449)] | 90.5 ± 3.3
15 | Nc1nc2[nH]cc(CCc3ccc(C(=O)N[C@@H](CCC(=O)O)C(=O)O)cc3)c2c(=O)[nH]1 [Pemetrexed Disodium Hydrate] | 101 ± 18
16 | Nc1nc(Cl)nc2c1ncn2[C@@H]1O[C@H](CO)[C@@H](O)[C@@H]1F [Clofarabine] | 112 ± 5.7
17 | COc1cc(N2CCC(N3CCN(C)CC3)CC2)ccc1Nc1ncc(Cl)c(Nc2ccccc2S(=O)(=O)C(C)C)n1 | 38.3 ± 2.1
18 | COc1cc(Nc2c(C#N)cnc3cc(OCCCN4CCN(C)CC4)c(OC)cc23)c(Cl)cc1Cl [Bosutinib (SKI-606)] | 52.4 ± 0.73
19 | COC(=O)C[C@](O)(CCCC(C)(C)O)C(=O)O[C@@H]1C(OC)=C[C@]23CCCN2CCc2cc4c(cc2[C@H]13)OCO4 [Homoharringtonine] | -1.02 ± 0.42
20 | COC(=O)C1=C(C#N)NC(C)=C(C(=O)OC(C)C)C1c1cccc([N+](=O)[O-])c1 (stereo not given) [Nilvadipine] | 82.8 ± 3.3

Row | SMILES | cell viability [%]
21 | Cc1nc(Nc2ncc(C(=O)Nc3c(C)cccc3Cl)s2)cc(N2CCN(CCO)CC2)n1 [Dasatinib Monohydrate] | 41.1 ± 8.4
22 | O=C1CCC(N2C(=O)c3ccccc3C2=O)C(=O)N1 (stereo not given) [Thalidomide] | 110 ± 6.2
23 | CN1CCN(CCOc2cc(OC3CCOCC3)c3c(Nc4c(Cl)ccc5c4OCO5)ncnc3c2)CC1 [Saracatinib (AZD0530)] | 49.7 ± 2
24 | Nc1ncn([C@@H]2O[C@H](CO)[C@@H](O)[C@H]2O)c(=O)n1 [Azacitidine] | 83.3 ± 6.9
25 | CNC(=O)c1ccccc1Sc1ccc2c(/C=C/c3ccccn3)n[nH]c2c1 [Axitinib] | 61.27 ± 0.13
26 | CN1CCN(c2ccc(C(=O)Nc3n[nH]c4ccc(Cc5cc(F)cc(F)c5)cc34)c(NC3CCOCC3)c2)CC1 [Entrectinib (RXDX-101)] | -0.545 ± 0.059
27 | CC[C@]1(O)C[C@H]2CN(CCc3c([nH]c4ccccc34)[C@@](C(=O)OC)(c3cc4c(cc3OC)N(C=O)[C@H]3[C@@](O)(C(=O)OC)[C@H](OC(C)=O)[C@]5(CC)C=CCN6CC[C@]43[C@@H]65)C2)C1 [Vincristine] | 50.8 ± 0.53
28 | COc1nc(N)nc2c1ncn2[C@@H]1O[C@H](CO)[C@@H](O)[C@@H]1O [Nelarabine] | 127 ± 21
29 | CC(C)(C)c1cc(NC(=O)Nc2ccc(-c3cn4c(n3)sc3cc(OCCN5CCOCC5)ccc34)cc2)no1 [Quizartinib (AC220)] | 78.9
30 | O=C(CCBr)N1CCN(C(=O)CCBr)CC1 [Pipobroman-D8] | 84 ± 7.7
31 | CO[C@H]1C[C@@H]2CC[C@@H](C)[C@@](O)(O2)C(=O)C(=O)N2CCCC[C@H]2C(=O)O[C@H]([C@H](C)C[C@@H]2CC[C@@H](OCCO)[C@H](OC)C2)CC(=O)[C@H](C)/C=C(\C)[C@@H](O)[C@@H](OC)C(=O)[C@H](C)C[C@H](C)/C=C/C=C/C=C/1C [Everolimus (RAD001)] | 83.3 ± 7.4
32 | CC1(COc2ccc3c(c2)ncn3-c2ccc3cccc(N4CCC(N)CC4)c3n2)COC1 | 70 ± 8.6
33 | O=c1[nH]c(=O)n([C@H]2C[C@H](O)[C@@H](CO)O2)cc1F [Floxuridine] | 108 ± 12
34 | CCCS(=O)(=O)Nc1ccc(F)c(C(=O)c2c[nH]c3ncc(-c4ccc(Cl)cc4)cc23)c1F [Vemurafenib (PLX4032, RG7204)] | -12.5 ± 0.2
35 | Cc1cccc(N(C)C(=S)Oc2ccc3ccccc3c2)c1 [Tolnaftate] | 101 ± 19
36 | CC(=O)OCC(CCn1cnc2cnc(N)nc21)COC(C)=O [Famciclovir] | 94.3 ± 12
37 | Cc1ccc(NC(=O)c2ccc(CN3CCN(C)CC3)cc2)cc1Nc1nccc(-c2cccnc2)n1 [Imatinib (STI571)] | 92.3 ± 6.7
38 | COc1cc(OC)cc(N(CCNC(C)C)c2ccc3ncc(-c4cnn(C)c4)nc3c2)c1 [Erdafitinib] | 59.1 ± 2.4
39 | O=C(O)CCCN1CCC(O[C@@H](c2ccc(Cl)cc2)c2ccccn2)CC1 [Bepotastine Besilate] | 2.73 ± 16
40 | C#CCC(Cc1cnc2nc(N)nc(N)c2n1)c1ccc(C(=O)N[C@@H](CCC(=O)O)C(=O)O)cc1 (stereo not given in full) [Pralatrexate] | 104 ± 9.8
